Reference: PubChem BioAssay AID588345 (Broad Institute, 2011)
The whole screen tested about 1,300 compounds, of which about 850 (65%) were called active. Roughly 1% stayed inconclusive and do not appear here. No rule for the calls is given here. The set was probably picked from earlier hits. These entries were drawn from the full list. Results with a measured potency or affinity are listed apart.

Molecular target: Dual specificity tyrosine-phosphorylation-regulated kinase 1A (Rattus norvegicus) (UniProt Q63470)
Assay: rat Dyrk1A kinase inhibitors, dose response, biochemical, cherry-pick, plate reader, 2124-01 (AID 588345)
Details: Dyrk1A kinase biochemical assay; series mostly up to 12 µM; activity change, negative = inhibition: at the top concentration

Activity change, negative = inhibition, inactive:
CC(=O)c1nc2ccccc2n1S(=O)(=O)c1ccc(Cl)cc1 4.3%, O=C(Nc1cccnc1)c1scc2c1OCCO2 -3.85%, COc1cccc(C(=O)Nc2ccc(F)c(F)c2F)c1 -14%, Cc1cc(C(=O)CSc2nn(-c3ccccc3)c(=S)s2)c(C)n1Cc1ccco1 0.28%, Cc1cc([N+](=O)[O-])nn1Cc1ccccc1F 10.6%, CC1CCC(NC(=O)c2cc(S(=O)(=O)N3CCCCC3)c[nH]2)CC1 (stereo not drawn) -4.92%, CN1CCN(CCNC(=O)c2cc3c(=O)n(C)c4ccccc4c3n2C)CC1 13.7%, CN(C)CCNC(=O)c1cc2c(=O)n(C)c3ccccc3c2n1C -2.03%, O=c1cc[nH]c2c1ccc1cccnc12 -34.5%, COc1ccc2[nH]c(C)c(CCN(Cc3cccs3)C(=S)Nc3ccccc3OC)c2c1 -2.48%, CN1CCc2c(sc3nc(NN)n(-c4ccc(Cl)cc4)c(=O)c23)C1 -1.13%, O=C(N/N=C/c1ccccn1)c1cc(-c2ccccc2Cl)n[nH]1 -32.5%, CN(C)CCNC(=O)c1cc2c(s1)-c1ccccc1OC2 -11.7%, O=C(COc1ccccc1)Nc1cccc(-c2nn[nH]n2)c1 -0.144%, O=C(Nc1cccc(-c2cn3cccnc3n2)c1)c1ccc(Br)o1 -35.3%, COc1cc(C(C)=O)ccc1Oc1ncnc2c1cnn2-c1ccccc1 2.65%, c1ccc2c(c1)Nc1ccncc1S2 -73.4%, COc1ccc(-c2csc3ncnc(Sc4nnnn4C)c23)cc1 3.58%, Cc1ccc2oc(=O)c3cnn(CC(=O)NC4CCCCC4C)c3c2c1 (stereo not drawn) 5.08%, N=C1S/C(=C\c2ccc(O)cc2)C(=O)N1c1ccc(F)cc1 -8.53%, O=C(Nc1nc2ccccc2s1)c1ccc(OCC2CCCO2)cc1 (stereo not drawn) -8.24%, C=CCn1c(SCC(=O)Nc2nc3ccccc3s2)nc(O)c(CC)c1=O -7.59%, Cn1c(=O)c2c(nc(NCc3ccco3)n2CC(O)COc2ccccc2)n(C)c1=O (stereo not drawn) 10.4%, O=C(NC(Nc1nc2ccc([N+](=O)[O-])cc2s1)(C(F)(F)F)C(F)(F)F)c1ccccc1 15.1%, CC(C)NS(=O)(=O)c1ccc(OCC(=O)N(C)Cc2ccccc2)cc1 8.65%, COc1ccc(NC(=O)N(C)C[C@H]2Oc3ccc(NC(=O)CCN4CCOCC4)cc3C(=O)N([C@H](C)CO)C[C@@H]2C)cc1 -2.3%, CC[C@@](C)(NS(=O)(=O)OCC(Cl)(Cl)Cl)c1ccccc1 -6.36%, O=C1C2C(c3ccccc3)CC=CC2[C@H](c2ccoc2)N1Cc1ccccc1 (stereo partly drawn) -3.28%, CCN1CCN(c2nc(Nc3cccc(C)c3)nc(N)c2[N+](=O)[O-])CC1 7.23%, Nc1nc(NCCCN2CCOCC2)nc(Nc2ccccc2)c1[N+](=O)[O-] 13.6%, O=C(c1ccc(Cl)c(Cl)c1)N1CCC(=O)N(C(COCc2cccc(C(F)(F)F)c2)Cc2ccccc2)CC1 (stereo not drawn) 0.743%, O=c1c2ccccc2nnn1CSc1nnc(-c2ccc3c(c2)OCO3)o1 -18.6%, O=C(O)c1ccc(-n2cc(-c3cc4ccccc4oc3=O)[nH]c2=S)cc1 -81.2%, COc1cccc(/C=C2\Oc3ccc(O)cc3C2=O)c1O -2.86%, Oc1ccc(-c2[nH]ncc2-c2nc3ccccc3s2)c(O)c1 -0.073%, CNc1nc2c(N)ncnc2n1[C@H]1O[C@@H](CO)[C@H](O)[C@@H]1O 7.57%, Nc1nc(SCc2ccc([N+](=O)[O-])cc2)c2ncn(C3OC(CO)C(O)C3O)c2n1 (stereo not drawn) 12.1%, CCC1COCCS(=O)(=O)N1Cc1ccccc1 (stereo not drawn) 16.5%, Oc1ccc2c(ccc3[nH]cnc32)c1 -2.1%, COC(=O)NNC(=O)COc1ccc(Cl)cc1 -0.602%, NNc1nccc(Nc2ccccc2C(=O)O)n1 -81.3%, COc1nc(C)ccc1-c1noc(-c2ccccn2)n1 -4.21%, O=C(Cn1cc(COc2ccccc2C(F)(F)F)nn1)c1ccc(O)cc1 -13.4%, Fc1ccccc1/C=N/Nc1ncnc2nc[nH]c12 11.1%, Cc1ccsc1/C=N/Nc1ncnc2nc[nH]c12 -0.099%, CCCCNC(=S)Nc1ccc2cn[nH]c2c1 -0.332%, O=c1c2c(O)cc(O)cc2oc2c(O)ccc(O[C@H]3O[C@@H](CO)[C@H](O)[C@@H](O)[C@@H]3O)c12 13.6%, O=C1C=CC(O)(c2cc(=O)c3c(O)cc(O)cc3o2)C=C1 -5.93%, CS(=O)(=O)Nc1ccc(-c2ccc(/C=C3\SC(N)=NC3=O)o2)cc1 -4.55%, CSc1nc(SCC(=O)NCc2ccco2)c2c3c(sc2n1)CN(C)CC3 -30.4%, COc1ccc2c(Cl)c(C(N)=O)sc2c1 0.271%, CC(C)Oc1ccc(C(CC(=O)NCc2ccco2)c2ccccc2)cc1 (stereo not drawn) 6.23%, COc1ccc2c(c1)[nH]c1c(Cl)ncnc12 5.9%, CCOC(=O)c1ccc(NC(=S)Nc2ccc(Br)cc2N)cc1 -4.3%, COc1ccc(-n2ccc(-c3nn(-c4cccc(C(F)(F)F)c4)ccc3=O)n2)cc1 4.68%, Cc1ccc(/C=c2\sc3n(c2=O)CN(c2ccc(Br)cc2)CN=3)o1 -30.4%, O=C(O)c1ccc2c(c1)S(=O)(=O)c1cc(Cl)ccc1C2=O 6.12%, CCCCn1c(NCCO)nc2ccccc21 -2.66%, Clc1ccc2[nH]c3c(c2c1)CCc1cn[nH]c1-3 -37.9%, Cc1ccccc1/C=N/Nc1ncnc2nc[nH]c12 -20.2%, CC(=O)c1ccc(NC(=S)Nc2ccc3cn[nH]c3c2)cc1 -17.4%, COc1ccc(N=Nc2c(C)n[nH]c2C)cc1 4.04%, N#CCC(N)=C(C#N)C#N -1.58%, CC1OC(OCC2OC(Oc3c(-c4ccc(O)cc4)oc4cc(O)cc(O)c4c3=O)C(O)C(O)C2O)C(O)C(O)C1O (stereo not drawn) -20%, CCCCn1c(N2CCC(Cc3ccccc3)CC2)nc2c1c(=O)[nH]c(=O)n2C -5.72%, Cc1cccc(OCC(=O)Nc2nc3ccc([N+](=O)[O-])cc3s2)c1 5.01%, COc1ccc(-c2ccc(=O)n(Cc3cccc([N+](=O)[O-])c3)n2)cc1 -43.7%, CC1(C)Nc2ccc(O)cc2-c2c1ssc2=S -1.72%, CCC(C)CCN1C(Nc2ccccc2)=NC[C@@H]1Cc1ccccc1 (stereo partly drawn) -7.86%, COc1ccc(N2C(=O)C3CCCN3C2c2cc(OC)c(OC)c(OC)c2)cc1 (stereo not drawn) 1.89%, CCOC(=O)C1CCCN(c2c(NCCCN3CCCC(C)C3)c(=O)c2=O)C1 (stereo not drawn) -0.476%, CCCOc1ccc(/C=N/NC(=O)CN2CCCCC2)cc1 -2.8%, COc1ccc(/C=C2\SC(N3CCc4ccccc4C3)=NC2=O)cc1 -31.4%, Cc1cccc(NC(=S)NN2CCN(C)CC2)c1 -6.09%, O=C1[C@H]2[C@H](C=CC[C@H]2C(=O)N2CCOCC2)CCN1Cc1ccccc1 5.23%, CCOC(=O)C1CCCN(c2c(NCCN(C)Cc3ccccc3)c(=O)c2=O)C1 (stereo not drawn) -7.74%, COCCN=C1N[C@@H](c2cccc(C(F)(F)F)c2)C(C(=O)OC)=C(C)N1Cc1ccccc1 -0.582%, O=C1OCc2cccc3cccc1c23 4.49%, Nc1ncnc(N)c1N=Nc1ccccc1 10.3%, CCOC(=O)C1=C(C)OC(N)=C(C#N)C1c1ccc(O)c(OC)c1 (stereo not drawn) 7.18%, CCN(CC)c1ccc(/C=C2\C(=O)c3ccc(C(=O)O)cc3C2=O)cc1 4.65%, O=c1[nH]c(=S)[nH]c2sccc12 -5.08%, O=C(COC(=O)c1cccs1)c1ccc2ccccc2c1 -4.36%, CCc1ccccc1NC(=O)C1CCCN(S(=O)(=O)c2ccc3c(c2)CC(C)N3C(C)=O)C1 (stereo not drawn) -3.11%, CCOC(=O)C(Cc1ccc(O)cc1)NC(=O)CCc1c[nH]c2ccccc12 (stereo not drawn) 0.971%, CC(C)(C)[C@H]1C=C(C(=O)N2CCN(Cc3ccccc3)CC2)O[C@@H](OCCCCO)C1 0.688%, COc1ccc2c(Cl)c(C(=O)N/N=C/c3cccnc3)sc2c1 7.43%, COc1ccccc1NC(=S)N/N=C/c1ccc(O)cc1 -0.12%, Cc1ccc(CN2CCN(c3ncccn3)CC2)o1 -2.31%, O=C1CCN(CCCc2ccccc2)CCN1[C@H](CO)c1ccccc1 5.58%, Oc1ccc(-c2nc3ncccn3c2Nc2ccc3c(c2)OCO3)cc1 0.488%, O=[N+]([O-])c1ccc(O)c(C=NNc2ccc(S(=O)(=O)O)cc2)c1 2.14%, Cc1cccc2nc(-c3cccc(NC(=O)c4ccc(Cl)cc4)c3)cn12 -7.42%, COc1ccc2c(c1)OC[C@H]1[C@H]2N2C(=O)CN(CC3CCCO3)C(=O)[C@@]2(C)[C@H]1c1ccccc1 (stereo partly drawn) 15.3%, COc1ccccc1-c1sc2ccccc2c1C#Cc1ccc(N(C)C)cc1 11.4%, O=C(O)c1cc(N/N=C/c2c(O)ccc3ccccc23)ccc1Cl -0.869%, N#Cc1c2ccc(O)cc2n2ccccc12 -4.28%, COc1cccc(-c2noc(N)c2C#N)c1 4.6%, COc1ccc2c(c1)CCc1cc(C(=O)O)sc1-2 -18.2%, COc1ccc2c(c1)CCc1cn3nc(C)cc3nc1-2 -83.2%, COC(=O)c1sc2cnccc2c1N -37.3%, COc1ccc(OC)c(C2=Nn3c(nnc3-c3ccco3)SC2)c1 10.8%, Brc1ccccc1C1=Nn2c(nnc2-c2ccccc2)SC1 -4.23%, CCOC(=O)C1CCCN(c2c(N3CCN(C4CCCCC4)CC3)c(=O)c2=O)C1 (stereo not drawn) -3.65%, CC(C)Oc1ccc(C2CNC(=O)C2)cc1 (stereo not drawn) 5.01%, COC(=O)c1[nH]c2cc(OC)ccc2c1N -3.32%, COC(=O)c1c(-c2ccc(S(C)(=O)=O)cc2)sc2ccc(OC)cc12 3.56%, Cc1ccc2c(c1)N(CC(=O)NC1CCCCC1)C(=O)c1cccnc1O2 5.4%, COc1cccc(Cn2nnc(C(=O)NCCc3ccc(Cl)cc3)c2N)c1 4.5%, CCCCN(CC)CCCNC(=O)c1cc2cc3ccc(OC)cc3nc2o1 14%, CCN1CCN(CCCNC(=O)c2cc3cc4ccc(OC)cc4nc3o2)CC1 -30.7%, COc1ccc2cc3cc(C(=O)NCCCN4CCC(C)CC4)oc3nc2c1 -21.4%, COCCNC(=O)c1cc2cc3ccc(OC)cc3nc2o1 -36.9%
